PTAP TSG101 blk – blocks PTAP/TSG101 interaction to inhibit HIV-1 budding; Q99816; Fluorescence polarization, FITC-PTAP peptide / Tsg101 binding; Potency, µM (titrated, usually from 115 µM), actives largely listed as inhibitors; 340,000 tested, under 10 active; AID 493005; active means well fitted inhibition curve with a large enough effect in the main read-out, with a control signal flat, not every such curve was filed as active; inconclusive means small, poorly fitted or top-dose-only effect, or effect the other way, or a change in a side signal; inactive means no such curve, though single readings can be large or run the other way
Target sequence (Q99816 whole entry, looked up): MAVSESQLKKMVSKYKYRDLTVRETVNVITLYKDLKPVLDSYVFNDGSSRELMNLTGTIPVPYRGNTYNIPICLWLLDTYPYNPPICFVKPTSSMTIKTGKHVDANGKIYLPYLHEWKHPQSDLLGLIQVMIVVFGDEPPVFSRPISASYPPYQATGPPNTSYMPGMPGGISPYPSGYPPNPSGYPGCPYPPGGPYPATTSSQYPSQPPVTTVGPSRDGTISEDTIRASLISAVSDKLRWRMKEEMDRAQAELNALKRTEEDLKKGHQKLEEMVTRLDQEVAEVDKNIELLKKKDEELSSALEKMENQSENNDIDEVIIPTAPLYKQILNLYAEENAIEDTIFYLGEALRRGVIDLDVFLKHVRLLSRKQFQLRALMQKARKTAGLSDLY
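Tsg101 binding domain (10 uM final) was mixed with compound and a FITC-labeled PTAP peptide (50 nM final) in HEPES pH 7.5 buffer with NaCl, Tween 20, EDTA and TCEP; fluorescence polarization was read after 20 min at r.t.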
KB-3-1 cytotox – kills parental KB-3-1 adenocarcinoma cells; KB-3-1 viability, CellTiter-Glo ATP luminescence, 72 h; Potency, µM (titrated, usually from 46.1 µM), actives largely listed as cytotoxic; hit rate 1.4% among 400,000; AID 1347075; further: nearly all actives have a fitted effect of over 60% in size
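72 h, 37 °C compound treatment of KB-3-1 parental cells; CellTiter-Glo added, 10 min, luminescence read. Data corrected against DMSO-only plates and normalized before curve fitting.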
PINK1 modulator – changes PINK1 expression; PINK1 immunofluorescence, high-content cytometry, 24 h; Potency, µM (titrated, usually from 76.6 µM), hits mostly activators; hit rate 0.2% among 410,000; AID 624263; active means well fitted activation curve with a large enough effect; inconclusive means small, poorly fitted or top-dose-only effect; cell line not stated here; further: nearly all actives have a fitted effect of over 65% in size
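PINK1 protein level read as immunofluorescence by microplate cytometer in a fixed, stained stable cell line after 24 h exposure to five compound concentrations, with CCCP as control.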
MCF10A rereplic – DNA re-replication induction in MCF 10a cells; MCF 10A DNA re-replication, Hoechst nuclear intensity, 48 h; hit rate 2.9% among 350,000; AID 624296; Potency, µM (doses to about 46.1 µM), usual class: activators; further: nearly all actives have a fitted effect of over 50% in size
KB-V1 cytotox – kills drug-selected multidrug resistant KB-V1 cells | hit rate 3.4% among 400,000 | Potency, µM (top dose mostly 46.1 µM), most hits filed as cytotoxic | KB-V1 MDR cells viability, CellTiter-Glo, 72 h; further: nearly all actives have a fitted effect of over 60% in size
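Readout: CellTiter-Glo luminescence, 10 min after addition. Cells: KB-V1 MDR subline, 72 h at 37 degrees C with compound. Analysis: corrected, normalized data fitted to concentration-effect curves.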
SW480 rereplic – DNA re-replication induction in SW480 cells; SW480 DNA re-replication, Hoechst DNA content imaging, 48 h; Potency, µM (series often up to 46.1 µM), most hits filed as activators; hit rate 1.8% among 340,000; AID 624297; further: nearly all actives have a fitted effect of over 55% in size
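Quantitative HTS format with DMSO vehicle controls; 48 hr drug incubation at 37 C, then 40 min Hoechst staining and scanning imager measurement at 405 nm excitation.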
Of the large screens only hits and unclear results are named; the others gave an inactive call. The list is not random: actives were taken first. Their share in the collection is about 6.8%. Unless noted, the call rests on the fitted dose curve; in most records, active means well fitted curve in the direction sought with a large enough effect; inconclusive means small, poorly fitted or top-dose-only effect, or another doubt; inactive means no such curve, though single readings can be large; an effect the other way counts as inactive or inconclusive.

Cc1ccc(-c2cc(C(F)F)n3ncc(C(=O)Nc4c(C)nn(Cc5ccccc5Cl)c4C)c3n2)cc1	KB-3-1 cytotox 16.4µM, KB-V1 cytotox inconclusive
Cc1ccc(S(=O)(=O)Nc2cccc(-c3ccc(N4CCCC4)nn3)c2)c(C)c1	KB-3-1 cytotox inconclusive (no result: PTAP TSG101 blk, MCF10A rereplic, SW480 rereplic)
O=C(NCC1(N2CCOCC2)CCCCCC1)c1cnn(-c2nccc(-c3ccco3)n2)c1C1CC1	none (no result: PTAP TSG101 blk, KB-3-1 cytotox, MCF10A rereplic, KB-V1 cytotox, SW480 rereplic)
COc1ccccc1-c1cc2nc(C)c(CCC(=O)NCc3cccc(Cl)c3)c(C)n2n1	none (no result: PTAP TSG101 blk, MCF10A rereplic, SW480 rereplic)
COc1ccc(S(=O)(=O)N2CCOCC2)cc1NC(=O)CCCOc1ccc(Cl)cc1C	none
CN(C)c1ccc(-c2noc(C3CCN(S(=O)(=O)c4cccc(Cl)c4)CC3)n2)cc1	KB-3-1 cytotox 16.4µM, MCF10A rereplic inconclusive, KB-V1 cytotox 6.51µM
O=C(O)CCNc1nc(C(F)(F)F)nc2ccccc12	none
CC(C)N(C(=O)CSc1nnnn1C1CCCC1)C(C)C	KB-V1 cytotox 13µM
FC(F)(F)c1cccc(N2CCN(C(=S)NC3CCCCC3)CC2)c1	KB-3-1 cytotox inconclusive, PINK1 modulator 31.6µM, KB-V1 cytotox 20.6µM (no result: SW480 rereplic)
COc1ccc(C2=CC(c3ccc(OC)c(OC)c3)n3nnnc3N2)c(OC)c1 (stereo not drawn)	SW480 rereplic inconclusive
CCOc1ccccc1NC(=O)c1ccccc1-c1nc(-c2ccccc2)no1	KB-3-1 cytotox inconclusive, KB-V1 cytotox 8.2µM, SW480 rereplic 23.1µM
CCOc1ccc(NC(=O)CCC(=O)c2ccc(OC)cc2)cc1	none
O=C(CCl)N(Cc1ccccc1)c1ccccc1	KB-3-1 cytotox inconclusive, MCF10A rereplic 16µM, SW480 rereplic 5.8µM
Cc1ccc2c(c1)nnn2C1CCN(S(=O)(=O)c2cccc(S(=O)(=O)N(C)C)c2)CC1	none
C#CCOc1c(Cl)cc(C2C3=C(CCCC3=O)N(CC(=O)O)C3=C2C(=O)CCC3)cc1OC	MCF10A rereplic 21µM
Cc1ccccc1Nc1sc(C(=O)c2ccc(F)cc2)c(N)c1C(=O)NCCc1ccccc1	KB-V1 cytotox inconclusive (no result: PTAP TSG101 blk, MCF10A rereplic, SW480 rereplic)
CCN(CC)c1ccc(NC2=C(Cl)C(=O)c3ccccc3C2=O)cc1	KB-3-1 cytotox inconclusive, MCF10A rereplic 4.6µM, KB-V1 cytotox inconclusive, SW480 rereplic inconclusive
COc1cccc(CCNc2ncnc3c2nnn3C)c1	none (no result: PTAP TSG101 blk, KB-3-1 cytotox, MCF10A rereplic, KB-V1 cytotox, SW480 rereplic)
Cc1ccc2occ(CC(=O)Nc3ccc(S(=O)(=O)N4CCC(C)CC4)cc3)c2c1	KB-V1 cytotox inconclusive (no result: PTAP TSG101 blk, MCF10A rereplic, SW480 rereplic)
O=C(/C=C/c1ccccc1)c1cc(Br)ccc(=O)c1O	KB-3-1 cytotox 11.6µM, MCF10A rereplic inconclusive, KB-V1 cytotox inconclusive, SW480 rereplic inconclusive
O=C(Nc1ccc(F)c(Cl)c1)c1cc(S(=O)(=O)NCc2ccc3c(c2)OCO3)ccc1F	none (no result: PTAP TSG101 blk, MCF10A rereplic, SW480 rereplic)
CCS(=O)(=O)N1CCCC(C(=O)NCCOC)C1 (stereo not drawn)	none (no result: PTAP TSG101 blk, MCF10A rereplic, SW480 rereplic)
CCN(CC)S(=O)(=O)c1ccc2oc(SCC(=O)Nc3cc(C)on3)nc2c1	KB-3-1 cytotox inconclusive, KB-V1 cytotox 3.7µM, SW480 rereplic inconclusive
CCCCN(CC)CCNC(=O)c1cc2c(-c3ccc(Cl)cc3)nn(C)c2s1	KB-3-1 cytotox inconclusive, MCF10A rereplic 18µM, KB-V1 cytotox 23µM, SW480 rereplic inconclusive
CCOc1ccc(-c2nonc2NC(=O)c2ccccc2C)cc1	none (no result: PTAP TSG101 blk, KB-3-1 cytotox, MCF10A rereplic, KB-V1 cytotox, SW480 rereplic)
O=C(CSc1ccsc1[N+](=O)[O-])NCc1ccccc1	KB-3-1 cytotox 5.8µM, KB-V1 cytotox inconclusive
Cc1ccc(NC(=O)c2oc3ccccc3c2NC(=O)C23CC4CC(CC(C4)C2)C3)cc1	KB-V1 cytotox inconclusive (no result: PTAP TSG101 blk, MCF10A rereplic, SW480 rereplic)
O=C(N/N=C/C(Br)=C\c1ccccc1)c1ccc2nc[nH]c2c1	KB-3-1 cytotox inconclusive, MCF10A rereplic 23µM, SW480 rereplic inconclusive
CC1CN(c2nc3c(c(=O)n(Cc4ccc(Cl)c(Cl)c4)c(=O)n3C)n2C)CC(C)O1 (stereo not drawn)	KB-3-1 cytotox inconclusive, MCF10A rereplic inconclusive, KB-V1 cytotox 5.2µM, SW480 rereplic inconclusive
CCCc1cc(=O)oc2c3c(c4c(c12)OC(C)(C)C=C4)OC(C)C(C)C3O (stereo not drawn)	KB-3-1 cytotox inconclusive, MCF10A rereplic 10.3µM, KB-V1 cytotox inconclusive
